This note sets out measurements from PubChem BioAssay (NCI).

The panel holds about 83,000 compounds, 20% with a hit somewhere; the sample as a whole holds those more often.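 Values shown are percent growth following 48 h exposure of cells in 96-well plates to a single concentration of compound; below 10 was considered active.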 Values without a mark were called inactive. The source made the active and inactive calls.

In the assay the test system is HL-60(TB) leukemia. Kind of assay: NCI-60 one-dose screen, 48 h (100 = growth as untreated, 0 = no growth, -100 = all killed). As to conditions: 10 µM unless noted.
Regarding `COc1cccc(NC(=O)Nc2ccc(Nc3ncnc4[nH]c(C)c(C)c34)cc2)c1`, the growth was 104%.
Turning to `COc1ccc(-c2nc3ccc(-c4nc5ccc(N6CCN(C)CC6)cc5[nH]4)cc3[nH]2)cc1OC`, the growth was 49.1%.
To `COc1ccc(S(=O)(=O)Nc2c(/C=C\c3cc(OC)c(OC)c(OC)c3)ccc(OC)c2O)cc1` belongs -42.3% (active).
The same measure for `O=[N+]([O-])c1ccc(O)c(S(=O)(=O)O)c1`: 101%; for `O=C(NCCNc1cc(-c2cn(-c3ccccc3)nc2-c2cccc(O)c2)ccn1)Nc1ccccc1`: 29.9%; for `COc1ccc(-c2csc(NC(=O)c3cc(O)c(O)c(O)c3)n2)cc1`: 62.4%.
To `Nc1cccc(-c2ccc(COc3ccc(CC4SC(=O)NC4=O)cc3)cc2)c1` (stereo not drawn) belongs 43.4%.
Regarding `CN(C(=S)S(=O)(=O)C12CC3CC(CC(C3)C1)C2)c1ccccc1`, the growth was 11.5%.
For `CN1CCN(CC#CCOC(=O)CNC(=O)[C@]23CCC(C)(C)C[C@H]2C2=CC[C@@H]4[C@@]5(C)CC[C@H](O)C(C)(C)[C@@H]5CC[C@@]4(C)[C@]2(C)CC3)CC1`, the growth is 49.7%.
On to `COc1cc(/C=C/C(=O)c2c(-c3ccc(Cl)cc3)nc3sc(C)nn23)cc(OC)c1OC`, for which the growth is 50.6%.
The same measure for `CC(=O)O[C@H]1CC[C@]2(C)[C@H]3C(=O)C=C4[C@@H]5C[C@](C)(C(=O)N6CCCNCC6)CC[C@]5(C)CC[C@@]4(C)[C@]3(C)CC[C@H]2C1(C)C`: -61.9% (active).
The same measure for `O=S(=O)(NCCNc1nccc(-c2c(-c3cccc(O)c3)nc3occn23)n1)c1ccc(C(F)(F)F)cc1`: 79.1%.
The same measure for `CC1=CC(=O)c2cccc(NC3=NCCO3)c21`: 100%.
With `NC(=O)c1c(NC(=O)c2ccccc2)sc2c1CCC(=O)C2`, the growth was -6.87% (active).
The same measure for `FC(F)(F)c1ccc(-c2cnc(Cl)nc2NC2CCCCCC2)cc1`: -6.33% (active); for `Cc1cc(NCCCNc2ccnc3cc(Cl)ccc23)nc(Nc2ccc(C(=O)N3CCCCC3)cc2)n1`: -63.2% (active).
To `CCC1CCc2nc3sc(C(=O)Nc4ccccc4C)c(N)c3cc2C1` (stereo not drawn) belongs 2.97% (active); to `COc1nc2c(c(=O)n1C)CN(Cc1ccccc1)C=N2`, 92.9%.
The same measure for `O=C(c1cccc(Br)c1)N1CCN(c2ccnc3cc(Cl)ccc23)CC1`: 92.6%; for `COc1ccc(Cc2cnc(NC(=O)c3cc(C)oc3C)s2)cc1`: -9.34% (active).
In the case of `O=C(CCC(=O)N(CCO)CCO)N(CCO)CCO`, the growth is 89%.
To `CCN(CC)CCCC(C)Nc1c2c(nc3ccc(OC)cc13)CCCC2` (stereo not drawn) belongs 80.3%; to `CC[C@]1(O)C[C@@H]2CN(CCc3c([nH]c4ccccc34)[C@@](C(=O)OC)(c3cc4c(cc3OC)N(C)[C@H]3[C@@](O)(C(N)=O)[C@H](O)[C@]5(CC)[C@@H]6C[C@@H]6CN6CC[C@]43[C@@H]65)C2)C1`, -3.28% (active).
